Compound activity from PubChem.
Sampled rows, rich in hits. Any-hit rate of the full collection: about 1.5%.
EBV gp42 inh: EBV gp42 inhibition. Q1HVG2. Fluorescence polarization binding assay, mP read-out. inhibition, % (tested at 21.74 µM). 220,000 tested, 0.42% active. AID 1085; in the data active = inhibition above about 50%
Target sequence (Q1HVG2 whole entry, looked up): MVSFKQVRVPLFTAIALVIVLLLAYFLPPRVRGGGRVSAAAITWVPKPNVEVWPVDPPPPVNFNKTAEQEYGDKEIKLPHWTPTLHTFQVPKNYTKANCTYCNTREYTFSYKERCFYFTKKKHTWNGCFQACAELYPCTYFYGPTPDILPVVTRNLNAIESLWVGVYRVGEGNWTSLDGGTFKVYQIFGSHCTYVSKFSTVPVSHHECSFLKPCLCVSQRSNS
E coli Lon inh: inhibitors of E. coli Lon protease; inhibition, % at 7.94 µM; AID 602123; purified E. coli Lon protease, fluorescence polarization; 360,000 tested, 0.42% active; in the data active = inhibition above about 13%, passing the limit was not always enough;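 also: 0% = enzyme with probe and DMSO and 100% = no enzyme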
MCL1-BIM inh: MCL1-BIM-BH3 interaction inhibition (human); inhibition, % at 10.9 µM; GST-MCL1 / FITC-Bim-BH3 fluorescence polarization; Q07820; 320,000 tested, 0.68% active; AID 2057;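 active = inhibition above the mean inhibition of all tested compounds plus 3 SD, set per campaign, cut at about 40% in these data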;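 also: 0% = DMSO wells and 100% = unlabeled Bim-BH3 peptide control; higher means more loss of mP so more displacement of Bim peptide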
GLD-1 RNA inh: GLD-1-TGE RNA interaction inhibition (C. elegans); 320,000 tested, 0.44% active; inhibition, % at 5.96 µM; Q17339; purified GLD-1 + fluorescein TGE RNA, fluorescence polarization; AID 2280;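 active = percent inhibition above a per-plate cutoff, the plate mean of test compounds plus 3 SD, cut at about 30% in these data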;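 also: 0% = DMSO wells with GLD-1 and probe and 100% = wells lacking GLD-1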
BCLXL inh: blocks human Bcl-xL binding to Bim BH3 peptide. GST-Bcl-xL / FITC-Bim BH3 peptide fluorescence polarization. inhibition, % at 10.9 µM. 320,000 tested, 0.7% active. AID 2129;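 active = inhibition above the mean of all tested compounds plus 3 SD, cutoff set per campaign, cut at about 30% in these data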;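 also: 0% = DMSO wells and 100% = unlabeled Bim-BH3 peptide competitor; inhibitors lower millipolarization by displacing the labeled peptide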
Target sequence (Q07817 whole entry, looked up): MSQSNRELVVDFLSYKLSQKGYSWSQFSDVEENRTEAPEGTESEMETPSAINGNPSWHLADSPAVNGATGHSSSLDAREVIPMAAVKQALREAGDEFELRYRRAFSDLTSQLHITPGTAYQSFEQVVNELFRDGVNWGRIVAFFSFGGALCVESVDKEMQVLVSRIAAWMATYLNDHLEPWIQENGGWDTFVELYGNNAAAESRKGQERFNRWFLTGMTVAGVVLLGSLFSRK
MEX-5 binding: C. elegans MEX-5 TCR-2 RNA binding activity; Q9XUB2; MEX-5/FITC-TCR2 RNA binding, fluorescence polarization; hits give low values; activity score (negative = inhibition of binding), % at 10 µM; 300,000 tested, 0.38% active; AID 1832;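 active = inhibition past about -25% in most replicates, and total fluorescence under double the plate's negative control median, limit read from the data; inconclusive = replicates evenly split on the limit, or fluorescence at least double controls; inactive = too little inhibition in most replicates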;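 also: 0% = DMSO and -100% = 5 µM competing unlabeled TCR2 RNA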
BCLXL inh confirm: counter-screen for MCL1 inhibitors: confirmation of human Bcl-xL inhibitors; shares compounds with MCL1-BIM inh; 1,700 tested, 54% active; inhibition, % at 10.9 µM; GST-Bcl-xL / FITC-Bim BH3 peptide FP binding;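 active = inhibition above a cutoff equal to the mean inhibition of all tested compounds plus 3 SD, cut at about 30% in these data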;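 also: 0% = DMSO wells and 100% = unlabeled Bim BH3 control peptide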
MCL1 inh confirm: confirmation of human MCL1 and BIM-BH3 interaction inhibitors | shares compounds with MCL1-BIM inh | GST-MCL1 / FITC-Bim-BH3 fluorescence polarization | inhibition, % at 10.9 µM | 1,700 tested, 61% active;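 active = inhibition above the average of all tested compounds plus 3 SD, cut at about 40% in these data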;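 also: 0% = DMSO wells and 100% = unlabeled Bim-BH3 control peptide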
* marks the source's active call; other numbers are inactive results; u = inconclusive; x = no result given; + = active, no number.

SMILES	EBV gp42 inh	E coli Lon inh	MCL1-BIM inh	GLD-1 RNA inh	BCLXL inh	MEX-5 binding	BCLXL inh confirm	MCL1 inh confirm
Cc1ccccc1C(=O)N=c1c(C#N)cc2c(=O)n3cccc(C)c3nc2n1Cc1ccco1	-98	x	15	10	19	0	x	x
Cc1[nH]nc(Nc2ccccc2)c1[N+](=O)[O-]	-4	-2	-1	7	1	-1	x	x
COc1ccc(CC2(CO)CCN(Cc3cccc4nccnc34)CC2)cc1	0	1	1	-5	-2	3	x	x
COC(=O)C1=C(C)NC(=O)/C1=C\N(C)C	12	24	105*	68*	91*	-7	8	8
O=C(CSc1ncccn1)NC(=O)Cc1ccccc1	x	-13	21	0	7	x	x	x
CCOC(=O)CC1=C(C(=O)OCC)C(c2cccnc2)C(C#N)=C(N)O1 (centres undefined)	-9	5	17	7	10	-4	x	x
CCOC(=O)c1cc2c(=O)n3ccccc3nc2n(Cc2ccco2)c1=NC(=O)c1ccc(OC)cc1OC	-12	-12	52*	19	49*	0	11	12
CN1Cc2sc(N)c(C#N)c2CC1(C)C	4	-17	59*	24	61*	-23	22	13
O=C(N/N=C/c1ccc(O)c(O)c1O)/C(=C/c1ccc([N+](=O)[O-])cc1)NC(=O)c1ccccc1	12	27*	41*	5	20	0	33*	63*
Oc1ccc(N=C/C=C/c2cccc(Br)c2)cc1-c1nc2ccccc2s1	-12	-19	50*	22	36*	2	18	18
CC(=O)N1CCN(c2ccc(NS(=O)(=O)c3ccc(C)cc3)cc2)CC1	x	8	7	-6	3	0	x	x
C=CCn1c(SCC(=O)c2ccc(O)c(O)c2)nnc1-c1ccccc1OC	-6	7	54*	3	9	-4	9	18
COc1ccc(OC)c(/C=C/c2nc3ccccc3[nH]c2=O)c1	x	4	83*	75*	78*	-17	98*	99*
O=C1/C(=C/c2ccco2)Oc2c1ccc(O)c2CN1CCCCC1	51*	-15	128*	34*	79*	u	132*	148*
O=C(Nc1cccc(S(=O)(=O)N2CCCC2)c1)[C@@H]1O[C@H](CO)[C@@H](O)[C@H]1O	x	3	x	x	x	x	x	x
Cc1ccc(-c2csc3ncn(CC#N)c(=O)c23)cc1C	x	2	59*	4	23	-1	17	41*
COc1ccc2ccc3c(c2c1)N=CC1(O3)N(C)c2ccccc2C1(C)C (centres undefined)	-9	-5	54*	7	36*	1	62*	83*
CCOc1cc(C(=O)OCC(=O)Nc2ccc(F)cc2Cl)ccc1OCC(=O)N1CCOCC1	x	-6	x	x	x	x	x	x
COc1cc(/C=N/NC(=O)CSc2cc(C)c(Br)cc2C)ccc1O	-16	-3	6	0	6	-2	x	x
CC1(C)Oc2ccc(C(=O)NC3CCCC3)cc2N(CC(=O)NC2CCCCC2)C1=O	-3	-9	54*	6	4	-3	25	34
Cc1nn(CC(=O)NCc2cccc3ccccc23)c(=O)c2ccccc12	-11	-7	-5	-4	0	0	x	x
CCSc1nnc(C)c(=O)n1COC(=O)c1ccc(S(=O)(=O)N2CCCC2)cc1	-1	-7	8	-3	5	0	x	x
COc1ccc(CCCC(=O)NCC(=O)N/N=C/c2cc(Cl)ccc2OC)cc1	x	-7	x	x	x	-2	x	x
COc1ccc(/C(C)=N/NC(=O)c2ccncc2)cc1	x	-3	-13	0	-11	2	x	x
CCc1nnc(SCC(=O)Nc2nc(C)c(C(=O)N(C)C)s2)n1CC	x	-12	3	7	-2	-4	x	x
SMILES	EBV gp42 inh	E coli Lon inh	MCL1-BIM inh	GLD-1 RNA inh	BCLXL inh	MEX-5 binding	BCLXL inh confirm	MCL1 inh confirm
O=C(CCN1C(=O)C2CC=C(Cl)CC2C1=O)NCc1ccco1 (centres undefined)	4	6	12	9	10	-8	x	x
ClCc1nc2ccccc2n1Cc1ccccc1	x	10	160*	57*	129*	-66*	54*	79*
COc1ccc(C(=O)N/N=C(\C)c2ccc3c(c2)C2C=CCC2C(c2ccccc2)N3)cc1 (centres undefined)	-4	5	56*	-1	30	x	5	-1
COc1ccccc1-c1coc2c(CN3CCN(CCO)CC3)c(O)ccc2c1=O	x	-2	2	5	4	-1	x	x
Cc1ccc(C(=O)OCC(=O)NC(=O)c2ccc(C(C)(C)C)cc2)c(O)c1	x	8	70*	26	62*	-2	-4	-6
O=C(N/N=C/c1ccoc1)c1cc(O)cc(O)c1	x	-8	43*	0	21	-5	25	56*
CCOC(=O)C1CCCC12Nc1cccc3cccc(c13)N2 (centres undefined)	x	-17	x	x	x	x	x	x
CCc1cccc(OCC(O)Cn2c(N3CCCCC3)nc3c2c(=O)[nH]c(=O)n3C)c1 (centres undefined)	x	-3	-9	7	-5	2	x	x
C=CCn1c(SCC(=O)c2ccc(O)c(O)c2)nnc1-c1cccnc1	10	1	41*	4	9	-3	12	47*
O=P(Nc1ccccc1)(Nc1ccccc1)c1ccccc1	x	-6	x	x	x	x	x	x
CC1=NN(c2cccc(C(=O)O)c2)C(=O)/C1=C\C=C\c1ccco1	18	-8	81*	-2	26	-27*	30*	68*
O=C(C1CC(=O)N(c2ccc(F)cc2)C1)N1CCCCC1 (centres undefined)	x	-9	6	1	5	2	x	x
COc1ccc(NC(=O)c2cc(S(=O)(=O)N3CCCC3)c[nH]2)cc1	x	-9	108*	3	3	1	13	10
O=C(Nc1ccc(F)cc1F)c1noc2c1CCC2	25	-7	47*	4	12	0	19	66*
O=C(CSc1nc(C2CC2)nc2ccccc12)N1CCCCC1	x	-8	2	-5	6	-4	x	x
CC(NCc1ccc(OCC(N)=O)cc1)C12CC3CC(CC(C3)C1)C2 (centres undefined)	x	-6	15	5	8	3	x	x
COc1cc2c(ccc3cc(OC)c(OC)c(O)c32)cc1O	31	-3	78*	4	21	4	29	82*
COCc1ccc(-c2c(-c3cc(OC)cc(OC)c3)oc(=O)c3cc(OC)c(OC)cc23)cc1	x	-9	5	-5	0	x	x	x
NC(=O)Cn1c(=O)n(Cc2ccco2)c(=O)c2c3c(sc21)CCCCC3	18	-7	77*	6	34*	1	31*	77*
CN(C)c1ccc(NC(=O)CSc2nc3c(c(=O)[nH]2)CCCC3)cc1	-9	-9	8	2	8	-1	x	x
CCSc1cc(N2CCCC2)nc(-c2ccccc2)n1	1	-3	4	7	2	3	x	x
